Screening data as filed in PubChem BioAssay.
The list is not random: actives were taken first. Their share in the collection is about 2.4%.
POLK inh = inhibitors of human DNA polymerase kappa. Q9UBT6. purified Pol kappa, fluorescent DNA synthesis assay, 10 min. Potency, µM (top dose mostly 107 µM), inactives show top-dose activity, negative = inhibition, actives largely listed as inhibitors. 400,000 tested, 0.53% active; also: % is scaled to controls: 0 for no effect and ±100 for the full control effect
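Inhibition of 10 nM Pol kappa is measured by a fluorescent read-out at 0 and 10 min following addition of 50 nM substrate (final), with a 15-min room-temperature compound preincubation.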
Pol eta inh = blocks human DNA polymerase eta activity. Q9Y253. recombinant Pol eta, fluorescent DNA replication assay. Potency, µM (highest dose often 114 µM), for the others: top-dose activity change, negative = inhibition, hits mostly inhibitors. 390,000 tested, 1.2% active; also: % is scaled to controls: 0 for no effect and ±100 for the full control effect
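Fluorescent replication assay: 50 nM final substrate added after a 15 min room-temperature compound preincubation with 10 nM enzyme. Signal taken at 0 min and again at 10 min.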
Tb PGK inh = inhibitors of T. brucei phosphoglycerate kinase; P07378; PGK/GAPDH coupled, Kinase-Glo luminescence, 60 min; Potency, µM (series often up to 57.5 µM), for inactives: at the highest dose activity change, negative = inhibition, most hits filed as inhibitors; 380,000 tested, 0.043% active; also: % is scaled to controls: 0 for no effect and ±100 for the full control effect; nearly all actives have a fitted effect of over 60% in size
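Recombinant glycosomal PGK reaction used 1,3-bisphosphoglycerate generated in-well by GAPDH (100nM final) in 100mM TEA pH 7.6, 5mM MgCl2, 0.01% Tween-20. After 60 minutes at room temperature, ATP was read by Kinase-Glo Plus luminescence end-point.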
POLB inh = DNA polymerase beta (human) inhibition. Pol beta primer extension/strand displacement, fluorescence kinetic. 340,000 tested, 1.3% active. Potency, µM (top dose mostly 114 µM), for inactives: at the top dose activity change, negative = inhibition, actives largely listed as inhibitors; also: % is scaled to controls: 0 for no effect and ±100 for the full control effect
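Kinetic readout of DNA synthesis with strand displacement by Pol beta. Compound and 10 nM enzyme sit 15 min at room temperature; 50 nM substrate starts the reaction, read immediately and at 10 min.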
FEN1 inh = human FEN1 inhibition. P39748. Recombinant FEN1 flap cleavage, fluorescence, 15 min. Potency, µM (doses to about 114 µM), inactives show at the highest dose activity change, negative = inhibition, hits mostly inhibitors. 390,000 tested, 0.35% active; also: % is scaled to controls: 0 for no effect and ±100 for the full control effect; nearly all actives have a fitted effect of over 65% in size
Target sequence (P39748 whole entry, looked up): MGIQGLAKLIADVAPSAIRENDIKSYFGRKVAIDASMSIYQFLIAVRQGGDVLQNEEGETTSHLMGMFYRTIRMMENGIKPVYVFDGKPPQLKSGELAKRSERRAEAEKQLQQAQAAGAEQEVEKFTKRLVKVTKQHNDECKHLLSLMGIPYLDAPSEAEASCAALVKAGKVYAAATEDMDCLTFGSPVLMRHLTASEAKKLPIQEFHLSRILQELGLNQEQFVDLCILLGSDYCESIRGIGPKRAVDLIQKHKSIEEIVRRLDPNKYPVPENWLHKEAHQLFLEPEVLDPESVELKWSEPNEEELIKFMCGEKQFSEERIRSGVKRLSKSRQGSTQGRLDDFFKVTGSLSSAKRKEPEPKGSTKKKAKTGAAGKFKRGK
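Read-out was taken twice, immediately and after 15 min, following addition of 50 nM substrate to 10 nM FEN1 that had sat with test compound for 15 min at room temperature. Curves came from a four-parameter Hill model.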
Pol iota inh = blocks human DNA polymerase iota activity. Q9UNA4. Pol iota fluorescent replication assay, 10 min. Potency, µM (doses to about 115 µM), for the others: at the top dose activity, negative = inhibition, hits mostly inhibitors. 390,000 tested, 1% active
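Fluorescent replication assay read twice, at 0 min and 10 min after adding 50 nM (final) substrate. Enzyme (10 nM) and compounds were first incubated 15 min at room temperature; enzyme-free buffer wells were negative controls.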
Numbers without * were called inactive; i = inactive; ? = inconclusive; . = not tested or not shown; [ ] = remark or other dose. Calls follow the shape of the dose curve; as a rule, active = well fitted curve in the direction sought with a large enough effect; inconclusive = small, poorly fitted or top-dose-only effect, or another doubt; inactive = no such curve, though single readings can be large; an effect the other way counts as inactive or inconclusive. Potency is read from the fitted curve at half-maximal effect.

SMILES	POLK inh	Pol eta inh	Tb PGK inh	POLB inh	FEN1 inh	Pol iota inh
Cc1ccc(NC2c3ncccc3C(=O)N2c2ccccc2C)cc1C (configuration not stated)	-11%	-9%	-2%	21%	-9%	56µM*
Cc1cc(NC(=O)C2CC=CCC2C(=O)O)no1 (configuration not stated)	-15%	?	?	22µM*	4%	-1%
Cc1ccc2c(c1)cc(C(=O)NCc1ccc(F)cc1)n2C	-7%	-19%	-7%	?	7%	30%
N=S(=O)(O)Cc1noc2ccccc12	-3%[60.1 µM]	-5%[57.1 µM]	.	13%[57.1 µM]	.	5%[58.9 µM]
O=C(O)c1cccc(NC(=S)NC(NC(=O)c2ccccc2[N+](=O)[O-])C(Cl)(Cl)Cl)c1 (configuration not stated)	-10%	-15%	3%	-7%	17%	25%
O=C1OC2(CCCCC2)CC2=C1C1O[C@](c3ccsc3)(Cc3c1ccc1ccccc31)O2	.	.	.	10µM*	.	.
C=Cc1ccc(Cn2c(=O)n(-c3ccc(C)cc3)c(=O)c3c2c2cc(OC)ccc2n3C)cc1	5%	-7%	-10%	25%	1%	43%
COc1cc([N+](=O)[O-])ccc1-c1ccc(/C=C2\C(=O)ON=C2c2ccccc2)o1	-28%	79µM*	2%	.	?	?
Cc1ccc(NC(=O)c2ccc(NC(=O)C3CCCC3)cc2)c(C)c1	1%	.	.	.	-1%	20%
COCCNC(=O)c1cc2ncc(Br)cn2n1	0%	-9%	-6%	23%	4%	-6%
C/C(N)=C(/C#N)C(=O)CSc1nnnn1-c1ccc(C)cc1	-32%	?	0%	-28%	-19%	?
CC1Cc2cc(S(=O)(=O)NCc3ccc(N(C)C)cc3)ccc2N1C(=O)C1CCC1 (configuration not stated)	-16%	-21%	-4%	-23%	-1%	-6%
Cc1cccc(CCNC(=O)c2cccc3c2C(=O)N(C2CCCCC2)C3)c1	-20%	?	-12%	11µM*	-16%	-18%
Cc1cc(-c2ccccc2)nc2cc(C(=O)NCc3ccco3)nn12	?	45µM*	?	?	-16%	?
Cc1cnc2c3c(cc(Cl)c2c1)-c1ccccc1S(=O)(=O)N3	79µM*	.	.	.	?	28µM*
O=C(CSc1nc2sc3c(c2c(=O)n1-c1ccccc1)CCCC3)N/N=C/c1ccc(C(=O)O)cc1	?	?	-17%	?	4%	40µM*
O=C(CCCn1ccc2cc(S(=O)(=O)N3CCCC3)ccc21)NCc1ccc(Cl)cc1	-8%	-19%	13%	0%	-14%	14%
CCOC(=O)c1cnc(N2CCN(c3ccc(C)cc3C)CC2)c2ccccc12	1%[60.1 µM]	0%	-2%	11%	-4%	-14%
O=[N+]([O-])c1c(Nc2cccc(O)c2)cc(Cl)c2nonc12	-1%	25µM*	-10%	2%	50µM*	13µM*
CC1=Nc2cc(C(=O)O)ccc2Sc2ccc(Br)cc21	?	50µM*	-7%	1%	-2%	?
Cc1cc(C)c2nc(-c3ccccn3)cc(C(=O)NCc3cc(C)n(C)n3)c2c1	0%	-10%	-6%	40µM*	3%	17%
CCOc1ccc(CNc2nc3nc(C)c(Cc4ccccc4)c(=O)n3[nH]2)cc1	0%	-7%	6%	7%	3%	9%
Cn1c(NC(=O)c2ccc(F)cc2)nc2ccccc21	-14%	-17%	-12%	5%	-4%	89µM*
CN(C1CCCCC1)S(=O)(=O)c1ccc2c(c1)c(=O)c(C(=O)N1CCN(c3ccccc3)CC1)cn2C	-4%	-24%	-5%	0%	-5%	1%
COc1ccccc1CNC(=O)c1oc2ccc3c(c2c1C)C(=O)CC(C)(C)O3	-19%	.	.	2%	-19%	89µM*
CCN(CC)c1ccc(/C=N/NC(=O)Cc2nnc(NC(=O)Nc3ccccc3)s2)cc1	-14%	-4%	i	-2%	-9%	-15%
CCC(C)[C@H](NC(=O)C1CCC(CNC(=O)[C@@H]2CCCN2C(=O)OC(C)(C)C)CC1)C(=O)O (some centres not stated)	2%	7%	3%	0.22µM*	-7%	-1%
